FBW7 act: human FBW7 E3 ligase activation, primary screen; Q969H0; AlphaScreen FBW7–phospho-cyclin E peptide binding, activator screen; normalized activity (activation), % at 26.1 µM; 0.13% of 650,000 active; AID 1259310; in the data active = normalized activity above about 1.9%;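 note: purified mutant Fbw7 with reduced substrate affinity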
MITF inh: inhibitors of human MITF. O75030. AlphaScreen MITF homodimerization, bead proximity signal. inhibition, % at 2.6 µM. 0.91% of 650,000 active. AID 1259374; in the data active = inhibition above about 50%
TEAD-YAP block: TEAD-YAP interaction inhibition | HEK-TIYL cells, TEAD-Gal4/YAP UAS-luciferase luminescence | inhibition, % at 9.12 µM | 1.4% of 640,000 active | AID 1259422; in the data active = inhibition above about 32%
GPR151 activ: human GPR151 activation. PathHunter beta-arrestin GPR151 cells, luminescence. 1% of 650,000 active. activation, % at 11.2 µM. AID 1508602; in the data active = activation above about 4.9%
Target sequence (Q8TDV0 whole entry, looked up): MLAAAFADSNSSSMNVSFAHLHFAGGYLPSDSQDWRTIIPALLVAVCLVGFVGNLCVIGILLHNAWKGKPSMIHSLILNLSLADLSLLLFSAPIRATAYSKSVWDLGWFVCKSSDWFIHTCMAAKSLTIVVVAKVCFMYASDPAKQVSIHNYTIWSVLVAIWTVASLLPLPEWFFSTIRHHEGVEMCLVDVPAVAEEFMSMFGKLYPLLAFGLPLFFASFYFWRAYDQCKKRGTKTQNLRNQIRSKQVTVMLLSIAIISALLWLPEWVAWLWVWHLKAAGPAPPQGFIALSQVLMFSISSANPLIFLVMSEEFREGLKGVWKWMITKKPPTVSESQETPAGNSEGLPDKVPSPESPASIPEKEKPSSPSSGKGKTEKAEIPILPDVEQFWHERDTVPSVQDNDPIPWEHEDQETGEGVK
Numbers stand for hits; . = inactive. An excerpt weighted towards active compounds, which were near 3.5% of everything screened.

SMILES | FBW7 act | MITF inh | TEAD-YAP block | GPR151 activ
O=C(Nc1ccc2ccccc2c1)c1scc2c1CCCC2 | . | . | . | .
O=C1CCC(CCNCc2cccc(C(F)(F)F)c2)N1CCc1cccnc1 (stereo unspecified) | . | . | . | .
Oc1ccc(O)c(/C=N\Nc2nnc3c(n2)[nH]c2ccccc23)c1 | . | . | 50 | .
O=C1/C(=C\Nc2cccc([N+](=O)[O-])c2)CCc2ccccc21 | . | . | . | .
O=[N+]([O-])c1ccc2nc(-c3ccc(OC(F)F)cc3)cn2c1 | . | . | 45 | .
CC(C)Oc1ccccc1/C=C1/SC(N2CCCC2)=NC1=O | . | . | 38 | .
C=CCNC(=O)c1ccccc1N(Cc1ccccc1)S(=O)(=O)c1ccc(OC)cc1 | . | . | 54.5 | .
CN(C)c1ccc(/C=C/c2ccc3ccccc3n2)cc1 | . | . | 93 | .
Cc1ccc(/C=C2/SC(=S)N(CCC(=O)O)C2=O)o1 | . | . | . | .
O=C(Cn1c(=O)oc2cc(S(=O)(=O)N3CCCCCC3)ccc21)NC1CCCCC1 | . | . | . | .
Cc1ccc(-n2ncc3c(N4CCOCC4)ncnc32)cc1Cl | . | . | 92 | .
Cc1nc(-c2cccc(NC(=O)CCc3ccccc3)c2)cs1 | . | . | . | .
O=c1oc2ccc(Cl)cc2c(=O)n1-c1cccc(C(F)(F)F)c1 | . | . | 76 | .
CCn1nc(-c2ccc(Cl)c(Cl)c2)nc2c(=O)n(C)c(=O)nc1-2 | . | . | . | .
COc1cc(CNc2nccn3c(-c4ccsc4)cnc23)cc(OC)c1OC | . | . | . | .
CCNC(=O)c1cc2c(=O)n3cccc(C)c3nc2n(Cc2ccco2)c1=N | . | . | 58 | .
COC(=O)c1cccc2c1NC(C(=O)O)C1CC=CC21 (stereo unspecified) | . | 76.1 | . | .
O=C(CO)N/N=C/c1c(O)ccc2ccccc12 | . | . | . | .
O=C(CS/C(=C/c1ccco1)c1nc2ccccc2s1)Nc1nccs1 | . | . | . | .
COc1ccc(C)c2sc(=NC(=O)CN3C(=O)CCC3=O)n(C)c12 | . | . | . | .
COc1ccc([N+](=O)[O-])cc1NC(=O)c1cc2ccccc2cc1OC | . | . | . | .
COc1ccc(Br)cc1S(=O)(=O)N1CCN(c2ccc(F)cc2)CC1 | . | . | . | .
CN(C)C(CNCC(=O)Nc1ccc2c(c1)CCC2)c1ccccc1 (stereo unspecified) | . | . | . | .
NC(=O)c1ccccc1Nc1cc(NC(=O)Cc2ccc(F)cc2)ncc1C(F)(F)F | . | . | 95 | .
CCOC(=O)C1CCCn2c1nc1c(c2=O)CCCC1 (stereo unspecified) | . | . | . | .
SMILES | FBW7 act | MITF inh | TEAD-YAP block | GPR151 activ
Cc1ccc(C(=O)O/N=C(\N)c2ccccc2)c(Cl)c1 | . | . | 74 | .
O=C(Nc1ccccn1)c1cc2ccccc2o1 | . | . | 71 | .
COc1cc2nc(Nc3nc4ccccc4n3C)nc(NC3CC3)c2cc1OC | 3.6 | . | . | .
COc1ccc(-c2nnc3ccc(SCC(=O)Nc4ccc(NC(C)=O)cc4)nn23)cc1 | . | . | . | .
CCn1c(C2COc3ccc(OC)cc3C2)nc2cc(F)c(-c3ccnc4[nH]ccc34)cc21 (stereo unspecified) | . | 58 | . | .
Oc1ccccc1NC(c1cccnc1)c1ccc2cccnc2c1O (stereo unspecified) | . | 98 | . | .
Cc1ccc(S(=O)(=O)Nc2ccccc2C(=O)Nc2ccc(C(=O)O)cc2)cc1 | . | . | . | .
CCC(C)NC(=O)C(C)Sc1ccccc1 (stereo unspecified) | . | . | . | .
Cc1ccc(S(=O)(=O)Nc2ccccc2C(=O)Nc2ccc([N+](=O)[O-])cc2)cc1 | . | . | 63 | .
Cc1sc(NC(=O)c2cc(Cl)sc2Cl)c(C#N)c1C | . | . | . | .
CSc1nnc(NC(=O)c2ccc(C)cc2)s1 | . | . | 76 | .
CCCCN(Cc1ccccc1)c1ncnc(N)c1[N+](=O)[O-] | . | . | . | .
c1ccc(CN2CCC(Nc3nccc(NC4CC4)n3)CC2)cc1 | . | . | . | .
Cc1sc(=O)[nH]c1C12CC3CC(CC(C3)C1)C2 | . | . | . | .
CCOc1ccc(NC(=O)C2CC(=O)N(CC)C(=Nc3ccc(OC)cc3)S2)cc1 (stereo unspecified) | . | . | . | .
O=c1c2cccc3c2c(nn1Cc1ccccc1Cl)-c1ccccc1-3 | . | . | . | .
COc1ccc(S(=O)(=O)N2c3ccc(Br)cc3C(C)=CC2(C)C)cc1 | . | . | 55 | .
